In PubChem BioAssay (NCATS):
Inconclusive results are not listed. Activity calls are given as the source filed them. The call rests on the fitted dose curve; in most records, active means well fitted curve in the direction sought with a large enough effect; inconclusive means small, poorly fitted or top-dose-only effect, or another doubt; inactive means no such curve, though single readings can be large; an effect the other way counts as inactive or inconclusive.

Key:
[1] = target: Cellular tumor antigen p53 (Homo sapiens) (UniProt P04637); assay: Primary qHTS for small molecule compounds that upregulate eGFP-tagged delta133p53alpha (in N-terminal) cells. (AID 2060322); conditions: NCI-H358 eGFP-delta133p53alpha fluorescence, 24 h; activation: stronger effect = higher value;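 further: cells pre-induced with doxycycline then dosed without doxycycline; series mostly up to about 56 µM; 0% = DMSO vehicle and 100% = reference activator; nearly all actives have a fitted effect of over 75% in size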
Cellular tumor antigen p53 (Homo sapiens), sequence (P04637 whole entry, looked up): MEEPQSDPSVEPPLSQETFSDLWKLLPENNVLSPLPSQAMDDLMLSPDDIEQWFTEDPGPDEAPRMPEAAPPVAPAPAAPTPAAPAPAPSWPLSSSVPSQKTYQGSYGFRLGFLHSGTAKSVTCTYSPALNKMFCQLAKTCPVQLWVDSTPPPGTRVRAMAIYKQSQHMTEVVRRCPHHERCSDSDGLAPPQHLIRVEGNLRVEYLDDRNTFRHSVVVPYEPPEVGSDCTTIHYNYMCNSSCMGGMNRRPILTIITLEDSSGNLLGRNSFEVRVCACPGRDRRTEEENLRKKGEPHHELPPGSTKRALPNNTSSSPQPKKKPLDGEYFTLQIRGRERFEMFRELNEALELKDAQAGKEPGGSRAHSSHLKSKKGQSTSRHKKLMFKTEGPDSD
Outline: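 NCI-H358 cells pre-induced 24 h with 10 ng/ml doxycycline for eGFP-delta133p53alpha, plated dox-free and exposed 24 h at 37C to titrated compounds. Fixed, Hoechst-stained; gated GFP peak intensity by laser scanning cytometry, normalized to DMSO (0%) and 57.5 uM 5-azacytidine (100%).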

[2] = target: Aldehyde dehydrogenase, mitochondrial (Homo sapiens) (UniProt P05091); assay: qHTS for Inhibitors of the Aldehyde Dehydrogenase Family (ALDH2) Primary screen (AID 2061308);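 further: plate controls were vehicle for no effect and reference inhibitor for full effect; nearly all actives have a fitted effect of over 55% in size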
[3] = target: Retinaldehyde dehydrogenase 3 (Homo sapiens) (UniProt P47895); assay: qHTS for Inhibitors of the Aldehyde Dehydrogenase Family (ALDH1A3) Primary screen (AID 2061315);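 further: plate controls were DMSO vehicle for no effect and reference inhibitor for full effect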

CC(=O)OC1C(OC(=O)c2ccccc2)C2C(=C(C)CCC2(C)C)C23CCC(C)(C2)C(=O)CC13 (configuration not stated)
inactive: activation [1] -13% | Potency [2] | Potency [3]

CC1=C2CC(=O)C(C)CC/C=C(\C)CC2(O)OC1=O (configuration not stated)
inactive: activation [1] -1.53% | Potency [2] | Potency [3]

CC1(C(=O)O)CCCC2(C)C3CCC4CC3(CCC12)CC4C(=O)O (configuration not stated)
inactive: activation [1] -3.05% | Potency [2] | Potency [3]

CC1CCC2C(C)(C)C(O)C(O)CC2(C)C12Cc1c(O)cc(CO)c(C=O)c1O2 (configuration not stated)
inactive: activation [1] 0.763% | Potency [2] | Potency [3]

NC(=O)NCCCC(NC(=O)Cc1ccccc1)C(=O)O (configuration not stated)
inactive: activation [1] -1.79% | Potency [2] | Potency [3]

COc1ccc(Oc2c(Cl)cnn(C3c4ccccc4-c4ccccc43)c2=O)cc1
inactive: activation [1] 13.4% | Potency [2] | Potency [3]

Cc1nc2sc(C(=O)NCc3ccncc3)c(N)c2c(C)c1Cl
inactive: activation [1] 11% | Potency [2] | Potency [3]

C/C=C/C=C/[C@@H]1O[C@](O)([C@H](CC)C(=O)NC/C=C/C=C(\C)[C@@H](OC)[C@@H](C)C2OC(/C=C/C=C/C=C(\C)C(=O)c3c(O)cc[nH]c3=O)[C@H](O)[C@@H]2O)[C@H](O)[C@H](O)C1(C)C (some centres not stated)
inactive: activation [1] -1.79% | Potency [2] | Potency [3]

O=C(CC1C(=O)Nc2ccccc21)OC[C@H]1O[C@@H](OCCc2ccc(O)cc2)[C@H](O)[C@@H](O)[C@@H]1O (some centres not stated)
inactive: activation [1] 0% | Potency [2] | Potency [3]

C=C(C)[C@@H]1CC[C@]2(C(=O)O)CC[C@]3(C)C(CCC4[C@]5(C)C(CC[C@]43C)C(C)(C)[C@@H](O)[C@@H]5C(=O)O)C12 (some centres not stated)
inactive: activation [1] -18.3% | Potency [2] | Potency [3]

C=C1CC2[C@]3(C)C(=C(O)C(=O)[C@@]2(C)[C@]2(C(=O)OC)C(=O)C(C)OC(=O)[C@@]12C)C(C)(C)C(=O)CC3O (some centres not stated)
inactive: activation [1] 18.3% | Potency [2] | Potency [3]

CC(=O)OC(C)(C)/C=C/C(=O)[C@](C)(O)C1[C@H](O)C[C@@]2(C)[C@@H]3CC=C4[C@@H](C[C@H](O[C@@H]5O[C@H](CO)[C@@H](O)[C@H](O)[C@H]5O)C(=O)C4(C)C)[C@]3(C)C(=O)C[C@]12C (some centres not stated)
inactive: activation [1] -10.7% | Potency [2] | Potency [3]

CC(C)(C)c1ccc(S(=O)(=O)Nc2ccc(Cl)cc2C(=O)c2cc[n+]([O-])cc2)cc1
inactive: activation [1] -16.3% | Potency [2] | Potency [3]

C[C@@H]1O[C@@H](O[C@H]2[C@@H]3C=CO[C@@H](O[C@@H]4O[C@H](CO)[C@@H](O)[C@H](O)[C@H]4O)[C@@H]3[C@@]3(CO)O[C@@H]23)[C@H](O)[C@H](OC(=O)/C=C/c2ccc(O)cc2)[C@H]1OC(=O)/C=C/c1ccc(O)cc1
inactive: activation [1] -13% | Potency [2] | Potency [3]

O=C(Nc1ccc(Cl)cc1F)c1ccccc1O
inactive: activation [1] 8.59% | Potency [2] | Potency [3]

Cc1cccc(-c2[nH]ncc2-c2ccnc3ccccc23)n1
inactive: activation [1] 8.93% | Potency [2] | Potency [3]

C=CCc1ccc(O[C@@H]2O[C@H](CO)[C@@H](O)[C@H](O)[C@H]2O)c(OC)c1
inactive: activation [1] -19.6% | Potency [2] | Potency [3]

Cc1cc(O)c(C(C)C)cc1O[C@@H]1O[C@H](CO)[C@@H](O)[C@H](O)[C@H]1O
inactive: activation [1] -17.6% | Potency [2] | Potency [3]

O=C(NC1CCC1)c1ccc(C#Cc2cccc(F)c2)nc1
inactive: activation [1] 21.4% | Potency [2] | Potency [3]

CC[C@H]1OC(=O)[C@H](C)[C@@H](O[C@H]2C[C@@](C)(OC)[C@@H](O)[C@H](C)O2)[C@H](C)[C@@H](O[C@H]2O[C@H](C)C[C@H](N(C)C)[C@H]2O)[C@](C)(O)C[C@@H](C)C(=O)[C@H](C)[C@@H](O)[C@]1(C)O
inactive: activation [1] 9.67% | Potency [2] | Potency [3]

CCNC(=O)NCCCOc1cccc(CN2CCCCC2)c1
inactive: activation [1] 15% | Potency [2] | Potency [3]

CO[C@H]1[C@@H](O)[C@H](O[C@H]2CC[C@@]3(C)C(CCC4C3CC[C@]35COC6(COC(=O)C6)C3CCC45O)C2)O[C@@H](C)[C@@H]1OC1OC(CO)C(OC2OC(CO)C(O)C(O)C2O)C(O)C1O (some centres not stated)
inactive: activation [1] 6.87% | Potency [2] | Potency [3]

CC1(CO)CC[C@]2(C(=O)O[C@@H]3O[C@H](CO)[C@@H](O)[C@H](O)[C@H]3O)CC[C@]3(C)C(=CCC4[C@@]5(C)CC[C@H](O[C@@H]6O[C@H](C(=O)O)[C@@H](O)[C@H](O)[C@H]6O)C(C)(C)C5CC[C@]43C)C2C1 (some centres not stated)
inactive: activation [1] -4.46% | Potency [2] | Potency [3]

C=C1CC23CCC4[C@@](C)(CCC[C@@]4(C)C(=O)O)C2CCC1C3 (some centres not stated)
inactive: activation [1] 6.25% | Potency [2] | Potency [3]
